Experimental data as given in PubChem BioAssay.
Activity calls are given as the source filed them. Unless noted, no rule for the calls is given here.

Key:
[1] = test system: Wnt5a (protein binding on small-molecule microarray); experiment: small molecules binding Wnt5a protein – biophysical, small-molecule microarray, 635/667 nm fluorescence, primary screen (AID 1142); conditions: 635 nm fluorescence, higher = more signal;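 also: fluorescence read at 667 nm with signal to noise per printed feature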
[2] = ATP-based viability of Huh7 replicon cells – cell-based, CellTiter-Glo luminescence, basal, 48 h, cytotoxicity control for HCV replication inhibitor project, primary screen (AID 1143); conditions: higher = more signal, called active from +8 up or from −8 down;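 also: Huh7 hepatoma cells carrying a hepatitis C replication reporter with no stimulus; test concentration not given here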
[3] = Pseudomonas biofilm growth suppression – PAO1 strain, BacTiter-Glo luminescence, LB-PBS, primary screen (AID 1144); conditions: P. aeruginosa PAO1 biofilm, 12 h, higher = more signal
[4] = basal CRE-LacZ reporter activity in PC12 – cell-based, unstimulated, primary screen (AID 1145); conditions: no forskolin, luminescence, 4.5 h, higher = more signal, called active from +8 up or from −8 down
[5] = forskolin-driven CRE-LacZ activity in PC12 – cell-based, CRE-LacZ reporter, forskolin-stimulated, primary screen (AID 1146); conditions: luminescence, 4.5 h, higher = more signal, called active from +8 up or from −8 down;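 also: PC12 cells with 6xCRE LacZ reporter stimulated by forskolin 10 µM; beta-galactosidase reporter signal reflecting CREB driven transcription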
[6] = target: Streptavidin (Streptomyces avidinii) (UniProt P22629); experiment: compounds binding control protein streptavidin – biophysical, small-molecule microarray, 635/667 nm fluorescence, artefact control for SMM compound annotation, primary screen (AID 1147); conditions: higher = more signal;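 also: signal reflects streptavidin binding to arrayed compounds as a control protein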
[7] = probe aInhba binding on compound microarray – biochemical, small-molecule microarray, 635/667 nm fluorescence, primary screen (AID 1148); conditions: higher = more signal;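 also: score merges 667nm spot fluorescence with signal-to-noise for antibody binding to printed compounds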
Torsin-1A (Homo sapiens) [8] = target: Torsin-1A (Homo sapiens) (UniProt O14656); experiment: TOR1A wild-type binding on microarray – cell lysate, small-molecule microarray, lysate, 635/667 nm, primary screen (AID 1149); conditions: COS7 hTOR1A-WT lysate, 635 nm fluorescence, higher = more signal
Torsin-1A (Homo sapiens) [9] = target: Torsin-1A (Homo sapiens) (UniProt O14656); experiment: torsin A mutant lysate binding on microarrays – cell lysate, small-molecule microarray, COS7 lysate, 635/667 nm fluorescence, primary screen (AID 1150); conditions: COS7 hTOR1A mutant lysate, 635 nm fluorescence, higher = more signal;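 also: score pools 667 nm emission and signal to noise measuring lysate protein binding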
[10] = test system: Sonic hedgehog protein (Shh); experiment: Sonic hedgehog microarray binding compounds – biochemical, small-molecule microarray, 635/667 nm fluorescence, primary screen (AID 1151); conditions: 635 nm fluorescence, higher = more signal;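 also: Shh protein binding to compounds spotted on small-molecule microarray slides; score combines spot fluorescence intensity with signal-to-noise across triplicate slides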
[11] = optical density shifts of acrAB sulA E. coli – strain DRC41, OD650, 48 h, E. coli filamentation inducer project, primary screen (AID 1152); conditions: higher = more signal, called active from +8 up or from −8 down;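 also: E. coli MC1000 strain DRC41 lacking acrAB efflux pump and sulA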
[12] = probe aLefty1 binding on compound microarray – biochemical, small-molecule microarray, 635/667 nm fluorescence, primary screen (AID 1153); conditions: higher = more signal;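 also: score merges spot fluorescence with signal-to-noise ratio from the scanned slide images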
[13] = plasmodial surface anion channel blockers, osmotic lysis – cell-based, P. falciparum Indochina, OD700, 1 h, primary screen (AID 1154); conditions: P. falciparum Indochina infected RBC osmotic lysis, higher = more signal, called active from +8 up or from −8 down
[14] = plasmodial surface anion channel blockers, osmotic lysis – cell-based, P. falciparum Indochina, OD700, 2 h, primary screen (AID 1155);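 also: lysis reports solute entry through the parasite surface anion channel PSAC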; conditions: P. falciparum Indochina infected erythrocytes, higher = more signal, called active from +8 up or from −8 down
[15] = changes in parasitized red cell lysis, either direction – P. falciparum Indochina, OD700, 3 h, PSAC antagonist project, primary screen (AID 1156); conditions: P. falciparum-infected erythrocytes, osmotic lysis, higher = more signal, called active from +8 up or from −8 down
[16] = plasmodial surface anion channel blockers, osmotic lysis – cell-based, P. falciparum Indochina, OD700, 18 h, primary screen (AID 1157); conditions: P. falciparum Indochina infected erythrocytes, osmotic lysis OD700, 18 h; higher = more signal, called active from +8 up or from −8 down
[17] = S6 kinase pathway phospho-S6 level changes – cell-based, A549, cytoblot, luminescence, serum-stimulated, primary screen (AID 1158); conditions: 5 h, higher = more signal;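 also: serum-stimulated A549 lung adenocarcinoma cells; signal is phosphorylated S6 detected by cytoblot immunostaining with HRP secondary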
[18] = target: NADPH oxidase 2 (Homo sapiens) (UniProt P04839); experiment: compounds shifting NOX2 Amplex Red fluorescence – cell-based, HEK293-NOX2, PMA-stimulated, NOX inhibitor project, primary screen (AID 1159); conditions: 45 min, higher = more signal, called active from +8 up or from −8 down; also: test concentration not given here
[19] = target: NADPH oxidase 4 (Homo sapiens) (UniProt Q9NPH5); experiment: compounds shifting NOX4 Amplex Red fluorescence – cell-based, HEK293-NOX4, tetracycline-induced, NOX inhibitor project, primary screen (AID 1160); conditions: HEK293-NOX4, Amplex Red H2O2 fluorescence, 45 min; higher = more signal, called active from +8 up or from −8 down
[20] = target: NADPH oxidase 5 (Homo sapiens) (UniProt Q96PH1); experiment: compounds shifting NOX5 Amplex Red fluorescence – cell-based, HEK293-NOX5, NOX inhibitor project, primary screen (AID 1161); conditions: HEK293-NOX5, ionomycin, 45 min, higher = more signal
Chain of NADPH oxidase 5 (Homo sapiens) (Q96PH1 whole entry, looked up): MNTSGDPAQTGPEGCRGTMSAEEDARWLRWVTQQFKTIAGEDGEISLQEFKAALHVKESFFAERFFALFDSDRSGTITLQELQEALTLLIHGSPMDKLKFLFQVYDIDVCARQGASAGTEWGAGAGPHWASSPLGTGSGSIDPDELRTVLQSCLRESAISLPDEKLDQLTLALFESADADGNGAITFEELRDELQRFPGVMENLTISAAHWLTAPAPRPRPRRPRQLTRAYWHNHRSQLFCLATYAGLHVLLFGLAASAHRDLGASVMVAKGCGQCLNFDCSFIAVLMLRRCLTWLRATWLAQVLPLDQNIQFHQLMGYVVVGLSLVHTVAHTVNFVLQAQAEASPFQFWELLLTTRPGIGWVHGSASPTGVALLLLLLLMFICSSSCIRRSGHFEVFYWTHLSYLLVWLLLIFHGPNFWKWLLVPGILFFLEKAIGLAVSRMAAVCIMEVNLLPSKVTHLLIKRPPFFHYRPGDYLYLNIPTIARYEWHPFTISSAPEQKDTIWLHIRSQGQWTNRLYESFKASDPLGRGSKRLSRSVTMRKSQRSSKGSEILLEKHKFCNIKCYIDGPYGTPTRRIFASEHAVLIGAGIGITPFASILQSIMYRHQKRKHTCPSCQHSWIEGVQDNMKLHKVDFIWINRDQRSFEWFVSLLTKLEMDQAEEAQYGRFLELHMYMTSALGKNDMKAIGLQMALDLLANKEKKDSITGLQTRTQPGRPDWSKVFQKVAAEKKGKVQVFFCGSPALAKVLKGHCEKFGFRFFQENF

Chain of NADPH oxidase 4 (Homo sapiens) (Q9NPH5 whole entry, looked up): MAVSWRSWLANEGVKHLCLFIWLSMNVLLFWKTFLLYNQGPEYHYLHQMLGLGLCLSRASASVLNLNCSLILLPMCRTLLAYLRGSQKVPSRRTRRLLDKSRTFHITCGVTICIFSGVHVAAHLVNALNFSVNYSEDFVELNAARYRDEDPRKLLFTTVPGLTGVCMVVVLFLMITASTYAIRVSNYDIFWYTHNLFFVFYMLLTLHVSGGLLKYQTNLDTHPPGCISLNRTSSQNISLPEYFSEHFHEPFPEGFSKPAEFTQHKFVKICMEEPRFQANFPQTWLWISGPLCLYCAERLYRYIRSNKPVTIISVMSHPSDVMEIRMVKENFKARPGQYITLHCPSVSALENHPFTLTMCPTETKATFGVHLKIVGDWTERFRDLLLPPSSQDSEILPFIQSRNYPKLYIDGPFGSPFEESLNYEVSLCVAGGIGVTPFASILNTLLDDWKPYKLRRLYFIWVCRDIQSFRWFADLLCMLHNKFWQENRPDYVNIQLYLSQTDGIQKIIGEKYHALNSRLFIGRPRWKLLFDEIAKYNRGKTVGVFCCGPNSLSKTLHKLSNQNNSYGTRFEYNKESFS
Chain of Streptavidin (Streptomyces avidinii) (P22629 whole entry, looked up): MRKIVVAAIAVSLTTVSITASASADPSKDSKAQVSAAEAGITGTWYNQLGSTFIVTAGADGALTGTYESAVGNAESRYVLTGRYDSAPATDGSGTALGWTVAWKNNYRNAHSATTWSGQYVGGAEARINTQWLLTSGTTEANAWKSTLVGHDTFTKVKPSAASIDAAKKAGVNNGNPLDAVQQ
Chain of Torsin-1A (Homo sapiens) (O14656 whole entry, looked up): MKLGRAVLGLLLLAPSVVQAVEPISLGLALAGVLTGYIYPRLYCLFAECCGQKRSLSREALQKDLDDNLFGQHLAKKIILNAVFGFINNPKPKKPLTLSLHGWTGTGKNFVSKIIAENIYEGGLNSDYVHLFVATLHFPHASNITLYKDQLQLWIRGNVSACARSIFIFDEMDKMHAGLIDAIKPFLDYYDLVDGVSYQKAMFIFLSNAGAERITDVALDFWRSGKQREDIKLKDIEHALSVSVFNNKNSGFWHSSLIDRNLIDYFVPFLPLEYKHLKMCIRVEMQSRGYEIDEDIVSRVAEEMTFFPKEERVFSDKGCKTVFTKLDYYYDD
Chain of NADPH oxidase 2 (Homo sapiens) (P04839 whole entry, looked up): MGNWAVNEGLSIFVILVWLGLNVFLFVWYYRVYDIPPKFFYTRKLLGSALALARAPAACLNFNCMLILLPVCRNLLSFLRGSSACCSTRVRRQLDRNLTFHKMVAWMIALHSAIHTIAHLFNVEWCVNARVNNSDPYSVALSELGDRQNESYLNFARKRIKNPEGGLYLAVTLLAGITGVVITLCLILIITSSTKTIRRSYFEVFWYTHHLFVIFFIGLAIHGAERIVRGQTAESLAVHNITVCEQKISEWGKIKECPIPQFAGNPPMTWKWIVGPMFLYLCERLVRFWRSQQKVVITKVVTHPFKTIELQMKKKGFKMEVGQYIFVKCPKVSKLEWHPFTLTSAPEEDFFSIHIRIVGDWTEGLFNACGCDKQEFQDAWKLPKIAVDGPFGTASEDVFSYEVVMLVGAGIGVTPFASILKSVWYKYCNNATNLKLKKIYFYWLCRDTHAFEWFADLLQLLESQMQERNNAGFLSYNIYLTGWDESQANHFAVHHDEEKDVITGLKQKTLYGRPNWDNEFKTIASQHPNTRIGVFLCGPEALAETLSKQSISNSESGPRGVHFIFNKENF

Row | SMILES | composite z-score [1] | z-score [2] | z-score [3] | z-score [4] | z-score [5] | composite z-score [6] | composite z-score [7] | composite z-score (Torsin-1A (Homo sapiens) [8]) | composite z-score (Torsin-1A (Homo sapiens) [9]) | composite z-score [10] | z-score [11] | composite z-score [12] | z-score [13] | z-score [14] | z-score [15] | z-score [16] | z-score [17] | z-score [18] | z-score [19] | z-score [20]
1 | N#Cc1ccc(C(O)C2C=CC3C(=O)NC(=O)C3N2Nc2ccc(Cl)cc2Cl)cc1 (stereo not given) | -0.0844 | 0.199 (inactive) | -0.376 (inactive) | 0.629 (inactive) | -0.728 (inactive) | 0.865 | 0.104 | -0.404 | 0.0924 | -0.855 | -1.18 (inactive) | 0.243 | 13.7 (active) | 2.42 (inactive) | 2.15 (inactive) | 1.39 (inactive) | -1.29 | -1.23 (inactive) | -5.23 (inactive) | -2.75
2 | O=C(NCc1ccccc1)[C@@H]1c2ccccc2C(=O)N(Cc2ccc(OC(F)(F)F)cc2)[C@H]1c1ccc(CO)cc1 | -0.134 | -0.495 (inactive) | 0.0274 (inactive) | 0.208 (inactive) | 0.129 (inactive) | -0.756 | 0.0102 | 0.521 | 0.162 | -0.493 | 0.39 (inactive) | 0.656 | 3.9 (inactive) | 0.566 (inactive) | 1.56 (inactive) | 0.158 (inactive) | 0.503 | -3.06 (inactive) | 0.263 (inactive) | 0.401
3 | CN1C(=O)[C@@H]2[C@@H](CC(COc3ccccc3)=C3[C@@H](CCc4ccccc4)OB(O)C[C@@H]32)C1=O | 0.0305 | -0.706 (inactive) | 0.32 (inactive) | 1.76 (inactive) | 0.89 (inactive) | -0.156 | -0.128 | 0.179 | 0.0191 | 0.394 | -0.759 (inactive) | -0.191 | 4.5 (inactive) | 0.626 (inactive) | -0.488 (inactive) | 0.133 (inactive) | -0.202 | 0.693 (inactive) | 0.41 (inactive) | 0.82
4 | O=C1O[C@@H](c2ccccc2)[C@@H](c2ccccc2)N2[C@@H](c3ccc(OCCO)cc3)[C@]3(C(=O)Nc4ccc(C#CCCO)cc43)[C@@H](C(=O)O)[C@H]12 | 0.529 | -0.579 (inactive) | -0.155 (inactive) | -0.761 (inactive) | -0.0408 (inactive) | 1.84 | 1.34 | 0.892 | 0.203 | 0.688 | 0.624 (inactive) | 1.31 | 1.93 (inactive) | -0.0017 (inactive) | 0.88 (inactive) | -0.097 (inactive) | -0.197 | 2.08 (inactive) | 0.716 (inactive) | 1.1
5 | NC(=O)N1C(=O)C2C(C1=O)C1C=C(CCCO)C2C(c2ccc(CN3CCCC3)cc2)N1Cc1sc2ccccc2c1Cl (stereo not given) | -0.24 | -3.46 (inactive) | 0.386 (inactive) | -0.0602 (inactive) | -1.08 (inactive) | 0.558 | -0.268 | -0.174 | 0.823 | 0.287 | -0.711 (inactive) | -0.251 | 3.48 (inactive) | 0.894 (inactive) | 0.363 (inactive) | 0.504 (inactive) | 0.457 | -0.101 (inactive) | 0.353 (inactive) | 0.198
6 | CC(C)C(=C=CC[C@H](O)c1ccccc1OCCO)C[C@H](O)COCc1ccccc1 | -0.042 | -2.03 (inactive) | 0.297 (inactive) | 16 (active) | -0.0014 (inactive) | -0.266 | -0.101 | -0.0509 | 1.12 | 0.0553 | -0.188 (inactive) | -0.174 | 13.2 (active) | 2.13 (inactive) | 1.54 (inactive) | 1.21 (inactive) | -0.181 | -1.34 (inactive) | -1.44 (inactive) | -2.38
7 | CN(C)CCCC[C@@H]1NC(=O)[C@@H]2C[C@H](C(=O)NCCCCCCNC(=O)CS)[C@H](c3ccc(O)cc3)N2C1=O | 0.412 | -0.211 (inactive) | -0.525 (inactive) | 0.549 (inactive) | 0.375 (inactive) | -0.406 | 0.257 | 0.71 | 0.702 | 1.62 | -1.05 (inactive) | 0.0013 | 1.19 (inactive) | 0.284 (inactive) | -1.22 (inactive) | 0.0814 (inactive) | 0.58 | 0.559 (inactive) | 0.781 (inactive) | 0.873
8 | CCCCCCc1nc(Cc2cc(OC)c(OC)c(OC)c2)cc2c1[Si](C(C)C)(C(C)C)O[C@H]2c1ccccc1 | -0.0493 | -2.1 (inactive) | 0.129 (inactive) | 0.367 (inactive) | 0.0748 (inactive) | 0.0406 | -0.154 | 0.128 | -0.155 | 1.19 | -1.42 (inactive) | 0.092 | 0.612 (inactive) | 0.482 (inactive) | 0.491 (inactive) | -0.23 (inactive) | -0.147 | -0.472 (inactive) | -0.137 (inactive) | -1.73
